Pf Dd2 growth: P. falciparum Dd2 growth inhibitors, primary screen, SYBR Green fluorescence, single dose replicates. AID 1159554, 2015. 72 h; active compounds read low. activity change, % at 10 µM. actives 2.3% (n = 94,000); in the data active = activity change below about -80%; inconclusive = no clear call, values can overlap the other calls
T cruzi growth-1: T. cruzi intracellular proliferation inhibitors, primary screen, cell-based, beta-gal Tulahuen parasites, NIH3T3 host, luminescence; T. cruzi beta-gal in NIH3T3, GalScreen luminescence, 90 h; actives 5.9% (n = 77,000); inhibition, % at 8.34 µM;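 active = mean inhibition above about 93%, with at least 55% of replicates each passing it, limit read from the data, passing the limit was not always enough; inconclusive = only one of those two conditions holds; inactive = neither condition holds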
C diff HTS: C. difficile growth inhibitors, primary screen, HTS | Clostridium difficile clinical isolate growth, OD600, 24 h; active compounds read low | growth activity, negative = inhibition, % at 16 µg/mL (by protocol) | actives 0.25% (n = 86,000);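 active = mean growth activity at or below -80% and every replicate also at or below -80%; inconclusive = mean at or below -80% but some replicate above -80%; inactive = mean growth activity above -80%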;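 note: 0% = DMSO wells and -100% = levofloxacin 16 µg/mL wells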
T cruzi growth-2: T. cruzi intracellular proliferation inhibitors, confirmation, cell-based, NIH3T3 host, beta-gal parasite, luminescence, cherry-pick | shares compounds with T cruzi growth-1 | T. cruzi beta-gal in NIH3T3, GalScreen luminescence, 90 h | actives 72% (n = 5,600) | inhibition, % at 8.35 µM | AID 651739, 2012;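 active = mean replicate inhibition above about 95% and at least 55% of replicates individually reaching it, limit read from the data; inconclusive = only one of the two criteria is met; inactive = neither criterion is met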
T cruzi growth-3: inhibitors of intracellular T. cruzi replication, confirmation, NIH3T3 host cells, beta-gal parasites, cherry-pick, set 2; shares compounds with T cruzi growth-1; T. cruzi beta-gal in NIH3T3, GalScreen luminescence, 90 h; inhibition, % at 2.09 µM; actives 21% (n = 5,600); AID 651740, 2012;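 active = mean inhibition above about 95%, with at least 55% of replicates also reaching it, limit read from the data; inconclusive = meets just one of the two conditions; inactive = meets neither condition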;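 note: plate controls were neutral control median for no effect and positive control median for full effect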
NIH3T3 tox: cytotoxicity in mouse NIH/3T3 fibroblasts, confirmation, cytotoxicity control for T. cruzi proliferation inhibitor project, cell-based, cherry-pick, single point. shares compounds with T cruzi growth-1. NIH/3T3 viability, CellTiter-Glo ATP luminescence, 90 h. cytotoxicity (signal decrease), % at 8.35 µM. actives 14% (n = 5,600). AID 651742, 2012;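 active = mean signal decrease across replicates above about 35% based on untreated-well scatter, with enough replicates individually passing, limit read from the data; inconclusive = no rule stated though some were filed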;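 note: 0% = median of neutral control wells and 100% = median of positive control wells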
3T3 cytotox 2: NIH/3T3 fibroblast cytotoxicity, confirmation, cytotoxicity control, cell-based, cherry-pick, single point, set 2; shares compounds with T cruzi growth-1; NIH/3T3 viability, CellTiter-Glo ATP luminescence, 90 h; inhibition, % at 24.9 µM; actives 56% (n = 5,600);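 active = mean loss of cell viability signal at or above a set limit, and enough replicates individually reaching it; inconclusive = meets only the mean limit or only the replicate share; inactive = meets neither condition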;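 note: 0% = median of neutral control wells and 100% = median of positive control wells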
Starred values were filed as active, the others as inactive; ? = inconclusive; . = not tested or not shown; ! = not active in a repeat. Hits are enriched below; roughly 6.8% of the tested compounds scored in any of these assays.

SMILES	Pf Dd2 growth	T cruzi growth-1	C diff HTS	T cruzi growth-2	T cruzi growth-3	NIH3T3 tox	3T3 cytotox 2
C[C@@H]1CCCCO[C@H](CN(C)S(=O)(=O)c2ccc(Cl)cc2)[C@H](C)CN([C@H](C)CO)C(=O)c2cc(NS(=O)(=O)c3ccc(Cl)cc3)ccc2O1	-66	108*	4	101*	116*	10	-15
O=C(N[C@@H]1CC[C@H](CCn2cc(-c3ccccc3F)nn2)O[C@@H]1CO)c1ccc2c(c1)OCO2	-59	71	.	.	.	.	.
CC(C)NC(=O)N(C)C[C@@H]1Oc2ccc(N(C)C)cc2C(=O)N([C@H](C)CO)C[C@@H]1C	8	-5	2	.	.	.	.
C[C@@H]1CCCCO[C@H](CN(C)C(=O)c2ccncc2)[C@H](C)CN([C@@H](C)CO)C(=O)c2cc(NS(=O)(=O)c3ccccc3)ccc2O1	41	-82	.	.	.	.	.
O=C(NC[C@H]1N[C@H](CO)[C@@H]1c1ccc(C2=CCCCC2)cc1)c1cccc(F)c1	-19	85	30	.	.	.	.
CCC(=O)N1CCCCN2[C@H](C1)[C@H](c1ccc(/C=C/c3ccccc3)cc1)[C@@H]2CO	-3	105*	-1	78	14	25	103*
CN(C)CC#Cc1ccc([C@@H]2[C@H]3CN(C(=O)Nc4ccc(F)cc4)CCCCN3[C@H]2CO)cc1	20	21	-4	.	.	.	.
Cc1ccc(S(=O)(=O)Nc2ccc3c(c2)C(=O)N([C@@H](C)CO)C[C@@H](C)[C@H](CN(C)S(=O)(=O)c2c(C)noc2C)OCCCC[C@@H](C)O3)cc1	0	16	-5	.	.	.	.
C[C@H](CO)N1C[C@H](C)[C@H](CN(C)Cc2ccc(C(F)(F)F)cc2)OCc2cn(nn2)CCCC1=O	-17	?	9	64	-8	1	5
CCN1[C@@H]2Cn3c(ccc(C4=CCCCC4)c3=O)[C@H]1[C@@H](C(=O)NCCc1ccncc1)[C@@H]2CO	0	99*	1	-20	0	-27	-27
Cc1ccc(S(=O)(=O)N(C)C[C@H]2Oc3cc(C4=CCCC4)ccc3S(=O)(=O)N([C@H](C)CO)C[C@H]2C)cc1	-22	.	2	.	.	.	.
C[C@@H]1CN([C@@H](C)CO)C(=O)c2cc(NS(=O)(=O)c3ccc(F)cc3)ccc2O[C@@H]1CN(C)S(=O)(=O)c1ccc(Cl)cc1	14	92*	0	110*	49	23	46*
C[C@@H]1CN([C@H](C)CO)S(=O)(=O)c2ccc(-c3ccccc3F)cc2O[C@H]1CN(C)Cc1ccncc1	-42	116*	-19	99*	105*	92*	103*
Cc1ccc(-c2ccc3c(c2)O[C@@H](CN(C)C(=O)CC2CC2)[C@@H](C)CN([C@H](C)CO)S3(=O)=O)cc1	-19	.	2	.	.	.	.
O=C(c1ccccn1)N1CC[C@@H]2[C@H](CO)Nc3ccc(C#Cc4cccnc4)cc3[C@@H]21	-54	?	-16	30	24	12	?
C[C@H]1CN([C@@H](C)CO)C(=O)c2cccc(NC(=O)c3ccncc3)c2O[C@@H]1CN(C)Cc1ccc2c(c1)OCO2	-4	100*	8	91	87	-17	1
O=C(c1ccccn1)N1CC2(C1)[C@@H](c1ccccc1)[C@@H](CO)N2Cc1ccc(Cl)cc1	-14	.	3	.	.	.	.
C[C@@H]1CN([C@@H](C)CO)C(=O)c2cccc(NC(=O)CCCCCC(=O)Nc3ccccc3N)c2O[C@H]1CN(C)S(=O)(=O)c1ccc(Cl)cc1	-73	95*	-4	91	57	-40	-12
C[C@@H]1CCCCO[C@H](CN(C)Cc2ccc(C(F)(F)F)cc2)[C@H](C)CN([C@H](C)CO)C(=O)c2cc(NC(=O)C3CCCCC3)ccc2O1	-37	?	-1	96*	110*	-3	14
COc1ccc(CN(C)C[C@@H]2Oc3ccc(NS(=O)(=O)c4ccc(C)cc4)cc3CC(=O)N([C@@H](C)CO)C[C@@H]2C)cc1	-11	108*	-18	85	13	11	22
C[C@@H]1CN([C@H](C)CO)C(=O)c2cc(NS(=O)(=O)c3cn(C)cn3)ccc2O[C@@H]1CN(C)Cc1ccc(Oc2ccccc2)cc1	9	43	.	.	.	.	.
C[C@H](CO)N1C[C@H](C)[C@H](CN(C)C(=O)c2ccccc2)Oc2cc(/C=C/c3ccccc3)ccc2S1(=O)=O	-78	127*	3	101*	78	24	14
C[C@@H]1CCCCO[C@@H](CN(C)Cc2ccc(C(F)(F)F)cc2)[C@@H](C)CN([C@@H](C)CO)C(=O)c2cc(NC(=O)C3CCCCC3)ccc2O1	-26	?	3	102*	59	3	-20
O=S(=O)(c1ccccc1F)N1CCCCN2[C@H](CO)[C@H](c3ccc(-c4ccncc4)cc3)[C@H]2C1	-16	102*	-6	105*	35	9	0
C[C@@H]1CN([C@H](C)CO)C(=O)c2ccccc2-c2ccccc2CO[C@H]1CN(C)S(=O)(=O)c1ccc(Cl)cc1	-38	50	7	.	.	.	.
SMILES	Pf Dd2 growth	T cruzi growth-1	C diff HTS	T cruzi growth-2	T cruzi growth-3	NIH3T3 tox	3T3 cytotox 2
O=C(C[C@@H]1C[C@H]2c3cc(NC(=O)c4cccnc4)ccc3O[C@H]2[C@@H](CO)O1)NCCc1ccccc1	12	-24	-4	.	.	.	.
CCC(=O)N1CC[C@@H]2[C@@H](CO)Nc3ccc(-c4ccc(C(=O)N(C)C)cc4)cc3[C@@H]21	-12	103*	4	104*	47	-40	-16
COc1ccccc1S(=O)(=O)N(C)C[C@H]1Oc2cc(C#CCC3CCCC3)ccc2S(=O)(=O)N([C@@H](C)CO)C[C@@H]1C	-55	.	2	.	.	.	.
C[C@@H]1CN([C@H](C)CO)C(=O)c2cc(NC(=O)C3CCCCC3)ccc2O[C@@H](C)CCCCO[C@H]1CN(C)C(=O)Cc1ccccc1	-44	-5	-28	.	.	.	.
Cc1ccccc1-c1ccc2c(c1)O[C@H](CN(C)Cc1ccncc1)[C@@H](C)CN([C@H](C)CO)S2(=O)=O	-68	94	5	.	.	.	.
Cc1ccc(S(=O)(=O)N(C)C[C@H]2Oc3ccc(NC(=O)c4ccncc4)cc3C(=O)N([C@H](C)CO)C[C@H]2C)cc1	23	-17	-2	.	.	.	.
COc1ccc2c3c(n(C)c2c1)[C@@H](CO)NCC31CN(CC2CC2)C1	-72	.	2	.	.	.	.
COc1cccc(C(=O)Nc2ccc3c(c2)C(=O)N(C)[C@H]2CC[C@@H](CC(=O)NCc4ccc(F)cc4)O[C@H]2CO3)c1	-36	97*	-2	105*	16	51*	50*

From PubChem BioAssay
